Data published in PubChem BioAssay (EPA / NIEHS).
Active and inactive are the calls of the source. Rule for the calls: active = hit-call score of the fitted dose curve at least 0.9, where 1 is the maximum; inactive = score below 0.9.

Read-out: Ezrin (EZR), EZR (gene 7430)
Experiment: LTEA_HepaRG_EZR: Life Technologies and Expression Analysis (LTEA) Assay for Ezrin (EZR) using HepaRG (AID 2283491)
Settings: mRNA level, 48 h; actives raise or lower the signal
Protocol: It is a marker of Cellular remodeling.Data from the assay component LTEA_HepaRG_EZR was analyzed into 1 endpoint. This assay endpoint, LTEA_HepaRG_EZR, was analyzed with bidirectional fitting relative to DMSO as the negative control and baseline of activity. Using a type of inducible reporter, measures of mRNA induction for gain or loss-of-signal activity can be used to understand regulation of transcription factor activity. To generalize the intended target to other relatable targets, this assay endpoint is annotated to the membrane protein intended target family, where the subfamily is Cellular remodeling.
A total of 1060 chemcials from the ToxCast library were tested in eight-point concentration-response experiments. Cell culture and cytotoxicity assays were conducted at Thermo Fisher Scientific's Custom Services facility (Madison, WI). A single lot of human HepaRG cells (Thermo Fisher Scientific, Frederick, MD) was used for the cell culture experiments. 96-well format collagen type I coated plates of human HepaRG cells were prepared using established methods. Briefly, cryopreserved HepaRG cells were thawed, plated at a density of approximately 100,000 cells/well in HepaRG Thaw, Plate, and General Purpose media (HPRG770, Thermo Fisher Scientific), and incubated for 48 hours. 0.5% DMSO was selected as vehicle control to balance the requisite need of DMSO in HepaRG cultures to maintain differentiation (for example, baseline metabolism, proportions of hepatocytes vs. cholangiocytes), while enabling further hepatic receptor pathway activation (for example, PXR and CAR) in response to chemical exposure. 48 hours after plating, the culture medium was replaced with HepaRG Serum-Free Incudtion Media. Cells were exposed to each test chemical in duplicate and maintained in CO2 incubators for another 48 hours. Chemical plates were thawed to room temperature and 200x concentrations of treatment groups were prepared. 8-point conentration-reponse curves were made with the highest exposure at 100 uM, followed by half-log dilutions, all in 0.5% DMSO. Each test plate contained variouse controls, induction positive controls (1mM phenobarbital), cytotoxicity positive controls ([…] aflatoxin B1), vehicle controls (0.5% DMSO), and total lysis controls (0.5% DMSO). Cell morphology images were taken using an Essen IncuCyte FLR automated microscope, with six 96-well plates imaged in about 24 minutes. Images were captured and exported and JPEG files. Spent culture media was transfered to black-well plates for the LDH assay, and remaining media was sorted at -80 C for later use. Cells were treated with RLT buffer and frozen until shipped for gene expression analysis. Total RNA was isolated from the cell suspension in 75 uL of Buffer RLT (Qiagen, Germantown, MD 20874) by Quintiles/Expression Analysis (Durham, NC) using a custom isolation procedure. Total RNA from each plate well was transferred to a preamplification plate. Fluidigm's 96.96 Dynamic ArrayTM (Fluidigm, Amsterdam, the Netherlands) technology was used for gene expression analyses by quantitative reverse transcription polymerase chain reaction (qRT-PCR, performed by Quintiles/Expression Analysis, Durham, NC)89. Standard TaqManTM Assays (Applied Biosystems/ThermoFisher Scientific, Foster City, CA) were used to assess the expression of 93 genes selected based on their selectivity and sensitivity to important hepatic receptors known to be modulated by environmental chemicals; importance in human hepatocyte functionality; and hepatotoxicity. Three "housekeeping" endogenous control genes were also included and used for normalization: actin beta (ACTB), Glyceraldehyde 3 phosphate dehydrogenase (GAPDH) and RNA Polymerase II Subunit A (POLR2A). qRT-PCR was conducted according to the manufacturer's protocol.

Row | SMILES | outcome | AC50
1 | CCCCC(CC)CN1C(=O)C2C3C=CC(C3)C2C1=O (stereo not given) | inactive | 
2 | CCCCCCC(C)OC(=O)COc1nc(F)c(Cl)c(N)c1Cl (stereo not given) | inactive | 
3 | CSC(=O)c1cccc2nnsc12 | inactive | 
4 | CC(C)(c1ccc(O)cc1)c1ccc(O)cc1 | inactive | 
5 | CCOC(=O)COc1cc(-n2ncc(C(F)(F)F)c(C)c2=O)c(F)cc1Cl | inactive | 
6 | O=C(Nc1ccc([N+](=O)[O-])cc1Cl)c1cc(Cl)ccc1O | inactive | 
7 | C[C@]12CC[C@@H]3c4ccc(O)cc4C[C@@H](CCCCCCCCCS(=O)CCCC(F)(F)C(F)(F)F)[C@H]3[C@@H]1CC[C@@H]2O (stereo not given in full) | inactive | 
8 | O=C(c1ccc(O)cc1O)c1ccc(O)cc1O | inactive | 
9 | CCCCCOC(=O)COc1cc(N2C(=O)C3=C(CCCC3)C2=O)c(F)cc1Cl | inactive | 
10 | C[C@]12C[C@H](O)[C@H]3[C@@H](CCC4=CC(=O)CC[C@@]43C)[C@@H]1CC[C@@H]2C(=O)CO | inactive | 
11 | O=C(O)c1ccccc1 | inactive | 
12 | Cc1nn(C)c(Oc2ccccc2)c1C=NOCc1ccc(C(=O)OC(C)(C)C)cc1 |  | 3.29 µM (active)
13 | CC1(C)C(C=C(Cl)Cl)C1C(=O)OCc1cccc(Oc2ccccc2)c1 (stereo not given) | inactive | 
14 | CC(=O)[C@H]1CC[C@H]2[C@@H]3CCC4=CC(=O)CC[C@]4(C)[C@H]3CC[C@]12C | inactive | 
15 | C#CCOC(=O)[C@@H](C)Oc1ccc(Oc2ncc(Cl)cc2F)cc1 | inactive | 
16 | COCCO | inactive | 
17 | CC(C)CCCCCCc1ccc(O)cc1 | inactive | 
18 | CCCCOCCOCCOCc1cc2c(cc1CCC)OCO2 | inactive | 
19 | CCOC(=O)C(C)Oc1ccc(Oc2nc3ccc(Cl)cc3o2)cc1 (stereo not given) | inactive | 
20 | OB(O)O | inactive | 

Row | SMILES | outcome | AC50
21 | C=CCOC(Cn1ccnc1)c1ccc(Cl)cc1Cl (stereo not given) | inactive | 
22 | CCCN(CCC)C(=O)SCC | inactive | 
23 | CCN(Cc1c(F)cccc1Cl)c1c([N+](=O)[O-])cc(C(F)(F)F)cc1[N+](=O)[O-] | inactive | 
24 | CCC(C)OC(=O)N1CCCCC1CCO (stereo not given) | inactive | 
25 | CCCCC(CC)COC(=O)c1ccccc1C(=O)O (stereo not given) | inactive | 
26 | N[C@@H](Cc1cc(I)c(Oc2ccc(O)c(I)c2)c(I)c1)C(=O)O | inactive | 
27 | CCCOC(=O)NCCCN(C)C | inactive | 
28 | S=C([S-])NCCNC(=S)[S-].[Mn+2] | inactive | 
29 | N#CSCSc1nc2ccccc2s1 | inactive | 
30 | C#C[C@]1(O)CC[C@H]2[C@@H]3CCC4=CC(=O)CC[C@@H]4[C@H]3CC[C@@]21CC | inactive | 
31 | COC(=O)c1ccccc1C(=O)O | inactive | 
32 | COC(=O)c1ccc(I)cc1S(=O)(=O)NC(=O)Nc1nc(C)nc(OC)n1 | inactive | 
33 | CC(C)(C)[C@@H](O)[C@@H](Cc1ccc(Cl)cc1)n1cncn1 | inactive | 
34 | COc1c(Cl)ccc(Cl)c1C(=O)O | inactive | 
35 | CC(=O)S[C@@H]1CC2=CC(=O)CC[C@]2(C)[C@H]2CC[C@@]3(C)[C@@H](CC[C@@]34CCC(=O)O4)[C@H]12 |  | 0.387 µM (active)
36 | CCCN(CCC)c1c([N+](=O)[O-])cc(C(F)(F)F)c(N)c1[N+](=O)[O-] | inactive | 
37 | S=C(S)NCCNC(=S)S.[Mn+2].[S-]C([S-])=NCCN=C([S-])[S-].[Zn+2] | inactive | 
38 | O=C(c1ccccc1)C1CCCCC1 | inactive | 
39 | CCSC(=O)N(CC(C)C)CC(C)C | inactive | 
40 | c1ccc2[nH]c(-c3cscn3)nc2c1 | inactive | 
